The record followed here is PubChem BioAssay (NCI).

Molecules are shown by their SMILES. About 79,000 compounds went through this panel and 15% of them were active in at least one assay; those are over-represented in the sample as a whole. Values without a mark were called inactive. The source made the active and inactive calls. No stated cut-off is given here; in the data, active means growth inhibition above about 70%; inactive means the rest.

The assay is described as follows: NCI Yeast Anticancer Drug Screen. Data for the rad50 strain (AID 155).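 Further: 0% = growth of vehicle-only cultures of the same strain.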 To be noted: S. cerevisiae rad50 strain growth inhibition; at 11.0 µM; stronger effect = higher value. The method in brief: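 Growth of the mutant yeast was measured after compound exposure and referenced to vehicle-treated cultures.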
Turning to `CS(=O)(=O)SCc1ccc([N+](=O)[O-])cc1`, the growth inhibition was 97% (active).
For the molecule `Cc1csc(=S)n1OC(=O)NC1CCCCC1`, the growth inhibition is 99% (active).
Regarding `CCOc1ccc(NC(=O)C2=C(C)NC(C)=C(C(=O)Nc3ccc(OCC)cc3)C2c2cccc([N+](=O)[O-])c2)cc1`, the growth inhibition is -1%.
Under `CC(C)(C)N=C(NO)c1ccccc1` stands 2%; under `CCCCC/C(=C(\C#N)C(=O)OCC)c1ccccc1`, 4%.
Under `O=C(NCCCl)Sc1ccc(Cl)cc1` stands 7%; under `O=C1Nc2ccc(Br)cc2C1=Nc1ccc2c(c1)OCO2`, -27%; under `CCC(C)OC(=O)Nc1ccc(C)c(NC(=O)OC(C)CC)c1` (centres undefined), 2%.
The figure for `O=C(O)c1cc2ccc(Cl)cc2c(O)c1C1=CCCCC1` is 11%; for `CN(C)Cc1cc(N=Nc2ccc(Cl)cc2)ccc1OC(=O)c1ccccc1` it is 1%.
Consider `CN1CCN(C(=O)/C=C/C(=O)c2ccccc2)CC1`, for which the growth inhibition is 23%.
In the case of `CCCC/C=C/C(C)(C(=O)OCC)C(=O)OCC`, the growth inhibition was -1%.
Under `Cc1nc(-c2cc3cc([N+](=O)[O-])ccc3oc2=O)cs1` stands 23%; under `Cc1nc2ccccc2nc1NNc1ccccc1`, 9%; under `CN(C)[C@@H]1C(=O)C(C(N)=O)=C(O)[C@@]2(O)C(=O)C3=C(O)c4c(O)cccc4C[C@H]3C[C@@H]12`, 9%.
Under `COc1ccc(NC(=O)CC2SC(=Nc3ccccc3C)NC2=O)c([N+](=O)[O-])c1` (centres undefined) stands 26%; under `COc1cc(O)c2c(c1O)C(=O)c1cc(C)ncc1C2=O`, 33%.
Under `CSc1nnc(SC)nn1` stands -2%; under `COc1cc(/C=C2\CCC/C(=C\c3ccc(O)c(OC)c3)C2=O)ccc1O`, -7%; under `CN(C)CCNC(=O)c1cccc2cc([N+](=O)[O-])ccc12`, 77% (active).
For the molecule `CCC(C)(C)c1ccc(Oc2cccc(C(=O)O)c2)cc1`, the growth inhibition is 25%.
Under `CCCCCCSc1ncnc2[nH]ncc12` stands 34%; under `CC(=O)Nc1ccc(/C=C/[N+](=O)[O-])cc1`, 67%.
Consider `CCOC(=O)c1[nH]n(-c2ccccc2)c(=O)c1C=NC(=S)C(N)=S`, for which the growth inhibition is 31%.
Under `CCCC(O)C1CC(C(C)C)CCC1C` (centres undefined) stands 25%.
The figure for `O=[n+]1c2ccccc2n([O-])c2cc(Br)ccc21` is 98% (active); for `CN(C)CCNC(=O)c1cccc2c1Oc1c(cccc1[N+](=O)[O-])O2` it is 24%.
Take `Nc1ncc(-c2ccc(Br)cc2)s1`: the growth inhibition is 13%.
The figure for `Cc1cc2cc3cc(C)c(N)cc3nc2cc1N` is 27%; for `CC12C(=O)OC(=O)C(c3ccccc31)c1ccccc12` it is -16%.
Under `c1ccc2c(OCC3CO3)cccc2c1` (centres undefined) stands 66%; under `CCOC(=N)c1ccc(O)c(OC)c1`, 11%; under `Nc1cc(N)c(N=Nc2cccc3c(S(=O)(=O)O)cccc23)cc1N=Nc1cc([N+](=O)[O-])ccc1O`, 8%.
The figure for `COC(=O)Oc1cc(Cl)c(Cl)cc1Cl` is -1%; for `O=C(O)C1CC(c2ccccc2)=NN1c1ccccc1` (centres undefined) it is -1%; for `COc1cc([C@@H]2c3cc4c(cc3[C@@H](Nc3ccc(NC(=O)c5cc([N+](=O)[O-])cn5C)cc3)[C@H]3COC(=O)[C@H]23)OCO4)cc(OC)c1O` it is 88% (active).
On to `O=C(O)c1ccccc1/C=N/N=C1c2ccccc2-c2ccccc21`, for which the growth inhibition was 7%.
Under `O=C1CC(=O)c2ccccc21` stands -9%.
The figure for `Nc1ncnc2c1ncn2C1OC(CO)CC1O` (centres undefined) is 30%.
